Screening data from PubChem.
An excerpt weighted towards active compounds, which were near 13% of everything screened.
CHOP inhibitor – inhibitors of CHOP induction in ER stress response; CHO-K1 CHOP-promoter luciferase, tunicamycin-induced, 15-18 h; inhibition, % at 10 µM; hit rate 3.8% among 220,000; AID 2732;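 active means compounds that reduced the stress-induced luciferase reporter signal by more than about 70% of percent inhibition, limit read from the data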;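 further: 0% = tunicamycin plus vehicle and 100% = wells without tunicamycin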
WT yeast gro inh – growth inhibition of WT yeast, mitochondrial fusion screen. mitochondrial fusion phenotypic screen, WT strain. hit rate 2.1% among 190,000. inhibition, % at 10 µM; in the data active means inhibition above about 58%; tested in S. cerevisiae
RAM network inh – inhibitors of the yeast RAM network; S. cerevisiae dse1pr::URA3 reporter, 5-FOA growth OD615, 2 d; analog-sensitive cbk1-as2 kinase mutant strain; inhibition, % at 50 µM; hit rate 1.8% among 190,000;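 active means inhibition above a set limit, 3 SD over mean compound inhibition, cut at about 8.4% in these data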;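 further: 0% = DMSO-only wells with no growth and 100% = 10 µM 1-NA-PP1 full growth; inhibition rescues growth on 5-FOA so higher OD means more RAM inhibition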
Lmaj promast – Leishmania major promastigote growth inhibition. inhibition, % at 10 µM. AID 1063. Leishmania major promastigotes, resazurin fluorescence viability. hit rate 9% among 200,000; in the data active means inhibition above about 50%;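 further: promastigotes grown with compound for 44 hours at 28 °C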
Lmaj promast 1uM – L. major promastigote growth inhibition, 1 uM repeat. shares compounds with Lmaj promast. resazurin fluorescence, 48 h. inhibition, % at 1 µM. hit rate 13% among 1,100;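 active means inhibition above about 50% in both repeat tests, limit read from the data; inconclusive means one repeat under the set limit, the other over it; inactive means both repeats under the set limit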
* hit, by the source's call.

How did O=C1C(=O)c2c(C(=O)c3ccccc3)coc2-c2ccccc21 do in these assays?
CHOP inhibitor: 52.5; WT yeast gro inh: 88.2; RAM network inh: -1.2; Lmaj promast: 100.4*; Lmaj promast 1uM: 61.2*

How did CC(CCc1ccc(O)cc1)N(C)CCc1ccccc1 (stereo unspecified) do in these assays?
CHOP inhibitor: 30.4; WT yeast gro inh: 20.7; RAM network inh: 1.5; Lmaj promast: 94.1*; Lmaj promast 1uM: 25.8

What do the screens show for `Cc1ccc2c(c1)-c1cc(C)nn1C(c1ccc3c(c1)OCO3)N2` (stereo unspecified)?
CHOP inhibitor: 18.9; WT yeast gro inh: -11.1; RAM network inh: 2.3; Lmaj promast: 97.6*; Lmaj promast 1uM: 94.8*

What do the screens show for `O=C(CCc1ccccc1)Nc1nnc(-c2ccccn2)o1`?
CHOP inhibitor: -6.6; WT yeast gro inh: 1.1; RAM network inh: 3.0; Lmaj promast: 62.3*; Lmaj promast 1uM: 33.7

Results for COc1ccccc1NC(=O)N(Cc1ccco1)Cc1cc2ccc(C)c(C)c2[nH]c1=O ?
WT yeast gro inh: 11.9; RAM network inh: 4.6; Lmaj promast: 10.1

How did Cc1onc(-c2ccccc2Cl)c1-c1nc(-c2ccccn2)no1 do in these assays?
CHOP inhibitor: 38.8; WT yeast gro inh: 44.4; RAM network inh: 0.6; Lmaj promast: 74.5*; Lmaj promast 1uM: 14.6

What do the screens show for `O=C1c2cc([N+](=O)[O-])cc3cc([N+](=O)[O-])cc(c23)C(=O)N1c1ccccn1`?
CHOP inhibitor: -34.2; WT yeast gro inh: 41.3; RAM network inh: 0.7; Lmaj promast: 90.3*; Lmaj promast 1uM: 27.8

What do the screens show for `CC(C)(C)NC(=O)COC(=O)/C=C/c1ccc(F)cc1`?
CHOP inhibitor: 11.2; WT yeast gro inh: -35.2; RAM network inh: 0.0; Lmaj promast: -5.8

Results for Nc1nc(-c2cccs2)c(NC(=O)c2ccccc2)s1 ?
CHOP inhibitor: 10.8; WT yeast gro inh: -6.8; RAM network inh: -0.3; Lmaj promast: 86.2*; Lmaj promast 1uM: -7.7

What do the screens show for `CC(C)C1N=C(c2ccc3c(c2)OCO3)CC(c2ccccc2O)N1` (stereo unspecified)?
CHOP inhibitor: -21.3; WT yeast gro inh: 17.6; RAM network inh: 1.1; Lmaj promast: 99.4*; Lmaj promast 1uM: 25.6

What do the screens show for `COc1ccc(CN2CCn3nc(C(=O)NC4CC4)cc3C2=O)cc1`?
CHOP inhibitor: -13.5; WT yeast gro inh: -0.4; RAM network inh: 0.0; Lmaj promast: 5.9

Results for O=C(CCS(=O)(=O)c1ccc(Br)s1)Nc1ccccc1Br ?
CHOP inhibitor: 24.5; WT yeast gro inh: 10.2; RAM network inh: 2.2; Lmaj promast: -4.2

How did Cc1nc(-c2noc(-c3ccc(Cl)cc3)n2)c(C(F)(F)F)o1 do in these assays?
CHOP inhibitor: -19.5

Results for COC(=O)CN1C(c2cccc(Cl)c2)=Nc2ccc(Cl)cc2C1c1ccccc1 (stereo unspecified) ?
CHOP inhibitor: 35.8; WT yeast gro inh: 75.5*; RAM network inh: 1.0; Lmaj promast: 60.0*; Lmaj promast 1uM: 29.1

Results for CC1Cc2ccccc2N1C(=S)Nc1ccc(S(N)(=O)=O)cc1 (stereo unspecified) ?
CHOP inhibitor: 45.9; WT yeast gro inh: -13.1; RAM network inh: 0.8; Lmaj promast: 80.2*; Lmaj promast 1uM: -21.8

What do the screens show for `CC(C)Cn1c(N)c(C(=O)CCl)c(=O)n(C)c1=O`?
CHOP inhibitor: -26.4; WT yeast gro inh: -9.6; RAM network inh: -0.9; Lmaj promast: 24.6

How did Cn1c(=O)c2[nH]c(COc3ccc(C(C)(C)C)cc3)nc2n(C)c1=O do in these assays?
CHOP inhibitor: 56.6

Results for COc1ccc(-c2nc(NC(=O)c3cc(C(C)(C)C)nn3C)sc2C)cc1 ?
CHOP inhibitor: 47.5; WT yeast gro inh: -1.2; RAM network inh: 4.3; Lmaj promast: 70.2*; Lmaj promast 1uM: 8.8

How did NNC(=O)COc1ccc(C(F)(F)F)cc1 do in these assays?
CHOP inhibitor: 20.2; WT yeast gro inh: -5.8; RAM network inh: -0.8; Lmaj promast: -1.5

How did O=[N+]([O-])c1cc(Cl)cc(C2=NCCN2)c1 do in these assays?
CHOP inhibitor: -14.9; WT yeast gro inh: 20.4; RAM network inh: 1.9; Lmaj promast: 51.6*; Lmaj promast 1uM: -15.0

What do the screens show for `CC(OC(=O)c1nn(C(C)C)c(=O)c2ccccc12)C(=O)Nc1ncc(Cl)cc1Cl` (stereo unspecified)?
CHOP inhibitor: 24.0; WT yeast gro inh: 13.2; RAM network inh: 2.3; Lmaj promast: -3.3

How did O=C(O)CSc1ncnc2sc(-c3ccccc3)cc12 do in these assays?
CHOP inhibitor: -15.1; WT yeast gro inh: -18.1; RAM network inh: 1.9; Lmaj promast: -0.7

Results for Cc1[nH]c2ccccc2c1/C=C/c1cc[n+](C)cc1 ?
CHOP inhibitor: 49.2; WT yeast gro inh: 57.7; RAM network inh: 0.8; Lmaj promast: 65.4*; Lmaj promast 1uM: -10.7

What do the screens show for `c1cncc(C2Nc3ccccc3-c3nc4ccccc4n32)c1` (stereo unspecified)?
CHOP inhibitor: -0.2; WT yeast gro inh: 18.4; RAM network inh: 0.8; Lmaj promast: 85.8*; Lmaj promast 1uM: inconclusive

What do the screens show for `O=C(CCc1ccc(S(=O)(=O)NCCc2ccccc2)cc1)Nc1ccc2c(c1)OCO2`?
CHOP inhibitor: 26.3; WT yeast gro inh: -28.3; RAM network inh: 3.2; Lmaj promast: 0.0

What do the screens show for `Cc1cc(-c2ccccc2)cc(-c2ccccc2)[n+]1C`?
CHOP inhibitor: 14.9; WT yeast gro inh: -11.0; RAM network inh: 2.8; Lmaj promast: 58.8*; Lmaj promast 1uM: 7.1

How did CNCCCNCc1ccc(SC)cc1 do in these assays?
CHOP inhibitor: 14.9; WT yeast gro inh: -22.5; RAM network inh: -0.5; Lmaj promast: -2.2

Results for c1ccc(Cn2nc(-c3ccccc3)nc2-c2ccccc2)cc1 ?
CHOP inhibitor: 37.1; WT yeast gro inh: 21.7; RAM network inh: 2.3; Lmaj promast: 93.5*; Lmaj promast 1uM: -8.9

Results for CC(C)NC(=S)N=Nc1c(O)[nH]c2ccc([N+](=O)[O-])cc12 ?
CHOP inhibitor: 33.8; WT yeast gro inh: -6.3; RAM network inh: 4.5; Lmaj promast: 7.5

Results for CCOC(=O)c1oc2ccc(CNC(C)(C)C)c(Cl)c2c1C ?
CHOP inhibitor: -7.4; WT yeast gro inh: 14.5; RAM network inh: -1.1; Lmaj promast: 99.0*; Lmaj promast 1uM: 7.8

Results for S=c1[nH]c(-c2ccccc2)cs1 ?
CHOP inhibitor: -6.2; WT yeast gro inh: 49.2; RAM network inh: 0.1; Lmaj promast: 77.3*; Lmaj promast 1uM: -9.3

Results for O=C(Oc1ccc(NC2=NS(=O)(=O)c3ccccc32)cc1)c1cccnc1 ?
CHOP inhibitor: 7.4; WT yeast gro inh: 9.1; RAM network inh: 4.1; Lmaj promast: -8.8

How did COc1ccc(/C=C2\C(=O)OCc3cc(OC)c(OC)cc32)cc1OC do in these assays?
CHOP inhibitor: -1.0; WT yeast gro inh: -2.8; RAM network inh: 6.1; Lmaj promast: 3.6

How did CCn1c(C)c(P(c2ccccc2)c2ccccc2)[n+]2ccccc12 do in these assays?
CHOP inhibitor: 7.3; WT yeast gro inh: -4.0; RAM network inh: 1.0; Lmaj promast: 94.5*; Lmaj promast 1uM: -10.9
